From PubChem BioAssay
esBAF inh – inhibitors of esBAF chromatin remodeling in mouse ES cells; Bmi1-luciferase knock-in reporter, 24 h; 100% = twice the neutral-well signal; reporter increase, % at 12.5 µM; 350,000 tested, 2% active; AID 602393; in the data active means activation above about 40%;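 further: 0% = median of the plate's neutral control wells and 100% = double that signal; a rise in the Bmi1 reporter signal indicates esBAF inhibition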
HSF-1 act – increases HSF-1 driven luciferase reporter signal; 300,000 tested, 1.7% active; NIH3T3-HGL HSF-1 luciferase reporter, MG132, 8 h; 100% = twice DMSO control signal; activation, % at 9 µM;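 active means mean replicate activation of at least 50% with a set share of replicates each reaching 50%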;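 further: 0% = median of the neutral control wells and 100% = twice that signal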
HSF1 inhib – HSF1 inhibition | NIH3T3-HGL HSE-luciferase, MG132-induced, luminescence 8 h; active compounds read low | activity change, negative = inhibition, % at 7.5 µM (by protocol) | 300,000 tested, 0.77% active;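 active means more than half of replicate wells show activity change below -50%, luminescence cut by over half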;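 further: luciferase reports HSF-1 transcriptional activity via heat shock element; 0% = median of DMSO wells and -100% = zero luminescence signal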
Vif imaging – HIV Vif inhibition; 340,000 tested, 0.35% active; HEK293T cells, Vif self-association by quenched fluorescence, imaging, 24 h; inhibition, % at 7.49 µM; in the data active means inhibition above about 50%, passing the limit was not always enough
* marks the source's active call; other numbers are inactive results; / = no result given. Only some compounds are listed: those with a hit (about 3.4% of all), similar ones and a draw of the others.

SMILES	esBAF inh	HSF-1 act	HSF1 inhib	Vif imaging
COc1ccc(-c2ccc3n(c2=O)C[C@H]2[C@H](CO)[C@@H](C(=O)N4CCOCC4)[C@@H]3N2C)cc1	-4	/	/	/
C[C@H]1CN([C@@H](C)CO)C(=O)c2cc(C#CCN(C)C)cnc2O[C@@H]1CN(C)C(=O)c1cccnc1	2	/	/	/
O=C(Nc1ccccc1O)c1ccccc1O	6	33	12	-22
C[C@H](CO)N1C[C@H](C)[C@@H](CN(C)C(=O)Nc2ccccc2)OCCCC[C@H](C)Oc2ccc(NC(=O)c3ccccc3)cc2C1=O	2	/	/	/
CN1C(=O)c2cc(NC(=O)c3cccc(C(F)(F)F)c3)ccc2OC[C@@H]2O[C@@H](CC(=O)NCCN3CCCC3)CC[C@@H]21	0	/	/	/
O=[N+]([O-])c1ccc(Cl)c(NC(=S)N2CCCC2)c1	52*	6	-6	19
Cc1cc(/C=N\NC(=O)c2cccs2)c(C)n1-c1ccc2ncccc2c1	72*	7	-10	-14
CCC(=O)N1[C@@H]2c3ccc(-c4cncnc4)c(=O)n3C[C@H]1[C@H](CO)[C@H]2C(=O)N1CCc2ccccc2C1	-7	/	/	/
O=C(NNC(=O)OCc1ccccc1)OCc1ccccc1	25	/	/	0
O=C(Cc1ccccc1)NNc1ccc2ccccc2c1	/	-67	-63*	3
COc1ccccc1-c1cnc2c(c1)C(=O)N([C@H](C)CO)C[C@H](C)[C@H](CN(C)Cc1ccc(F)cc1)O2	-2	/	/	/
Cc1ccc(OCC(=O)O/N=C(\N)c2ccccn2)cc1	46*	57*	28	13
Cc1ccc(S(=O)(=O)NCC(c2ccccc2)N2CCN(c3ccc(F)cc3)CC2)cc1 (centres undefined)	11	54*	23	-5
CCOc1ccc(N/C=C/C(=O)c2ccc(OC)c(OC)c2)cc1	70*	-3	-7	1
CO[C@H]1CN(C)C(=O)c2cc(NC(=O)C3CCC3)ccc2OC[C@@H](C)N(Cc2nccs2)C[C@H]1C	0	/	/	/
CCN(C(=O)c1cc2c(=O)n3ccccc3nc2s1)C1CCCCC1	58*	15	5	8
CO[C@H]1CN(C)C(=O)c2cc(NC(=O)NC(C)C)ccc2OC[C@@H](C)N(Cc2cncnc2)C[C@H]1C	3	/	/	/
O=C(NNC(=S)Nc1ccccc1Cl)c1ccccc1Cl	53*	37	25	/
COc1cccc(-n2nnnc2S(C)(=O)=O)c1	8	325*	256	6
Cc1noc2ncnc(Sc3ccc(Cl)cc3)c12	-7	72*	53	11
Cc1ccc2nc(-c3cccc(S(=O)(=O)N(C)C)c3)cn2c1	83*	16	-5	-10
Cc1ccc(C)c(-c2csc(-c3cccnc3)n2)c1	6	27	-3	0
Cc1nc(NC(=O)CN2CCOCC2)sc1-c1ccccc1	50*	33	23	-4
c1ccc(-n2nnc3ccccc32)nc1	61*	14	-2	0
Cc1ccc2[nH]c3c(c2c1)CCN(C)C3	5	-77	-71*	7
SMILES	esBAF inh	HSF-1 act	HSF1 inhib	Vif imaging
CC(=O)c1sc2nc(C)cc(C)c2c1N	-4	-17	0	-14
CCn1cnc2cc(NCc3cccs3)ccc21	31	2	6	-3
COc1ccc(OC)c(CNC(=O)CCN2C(=O)COc3ccccc32)c1	-1	-4	1	9
Cc1ccc(NC(=O)c2ccc3snnc3c2)cc1	/	29	46	-3
CCNC(=O)[C@H]1[C@H](CO)[C@H]2Cn3c(ccc(/C=C/c4ccccc4)c3=O)[C@@H]1N2CC	1	/	/	/
C[C@@H]1CN([C@H](C)CO)C(=O)Cc2cc(NC(=O)CCC(F)(F)F)ccc2O[C@H]1CN(C)Cc1ccncc1	3	/	/	/
O=C(CSc1ccc(-c2nc3ccccc3[nH]2)cn1)Nc1ccc(S(=O)(=O)NC2CC2)cc1	/	51*	26	2
Cc1onc(-c2ccccc2)c1C(=O)Nc1nc(-c2cc(F)ccc2F)cs1	30	26	14	5
Cc1ccccc1-c1cnc2c(c1)C(=O)N([C@H](C)CO)C[C@H](C)[C@H](CN(C)Cc1ccncc1)O2	4	/	/	/
O=C(Nc1ccc(OC(F)F)c(Cl)c1)c1cccc(OC(F)F)c1	21	10	3	-11
COCC(=O)Nc1ccc2c(c1)C(=O)N(C)C[C@@H](OC)[C@H](C)CN(Cc1ccccc1F)[C@H](C)CO2	2	/	/	/
CSc1ccccc1NC(=S)NCc1ccc(Cl)cc1	59*	64*	39	-8
O=C(Nc1ccccc1)c1ccc(-c2ccccc2Cl)o1	53*	28	20	-2
COc1ccc(C2NC(=S)N3C(c4ccc(OC)cc4)NC(=S)N23)cc1 (centres undefined)	39	13	-5	7
COc1cccc(-n2cc(-c3ccc(F)cc3)[nH]c2=S)c1	55*	-12	-18	-2
COc1ccc(S(=O)(=O)N(C)C[C@@H]2Oc3ccc(NC(=O)C4CCCCC4)cc3C(=O)N([C@H](C)CO)C[C@H]2C)cc1	-7	/	/	/
COc1ccccc1C(=O)Nc1ccc2c3c(cccc13)CC2	62*	26	18	-4
O=[N+]([O-])c1ccccc1N=NNc1ccccc1	113*	/	/	-1
COc1ccc(NC(=O)Nc2cccc3c2O[C@H](CN(C)C(=O)NC2CCCCC2)[C@H](C)CN([C@@H](C)CO)C3=O)cc1	0	/	/	/
O=C(COc1ccccc1)Nc1ccc(Cl)cn1	21	43	16	7
COc1ccccc1-c1noc(CCC(=O)N2CCN(c3cc(C)ccc3C)CC2)n1	-4	/	/	-9
COc1ccccc1-c1cnc2c(c1)C(=O)N([C@@H](C)CO)C[C@H](C)[C@H](CN(C)C(=O)CN(C)C)O2	-6	/	/	/
Cc1cc(N2CCCCC2)n2ncc(-c3ccc(Cl)cc3)c2n1	26	-46	-38	9
O=C(Nc1ccccc1)c1ccc(CSc2ncccn2)cc1	3	87*	55	3
CC(=O)c1ccc(C)cc1OC(=O)c1cccc(F)c1	-6	-4	1	/
COc1cccc(NC(=O)Nc2ccc(CC(=O)O)cc2)c1	-4	2	-4	-16
CC(=O)c1cccc(NC(=O)c2ccc3ccccc3c2)c1	3	55*	36	-10
CC(C)CN1C(=O)C(=O)N(CC(=O)NCc2ccc3c(c2)OCO3)C1=O	-5	3	-7	/
CCC(=O)N[C@H]1CC[C@@H](CC(=O)NCCN2CCCCC2)O[C@@H]1CO	-6	/	/	/
COc1ccc(Br)cc1C(=O)Nc1ccc(N2CCCC2)cc1	10	-27	-15	143*
